Source: PubChem BioAssay

Experiment: S. cerevisiae growth modulation with rapamycin, primary screen, strain BY4716, OD600, 96 h (AID 1091); note: test concentration not given here
Settings: higher = more signal, called active from +8 up or from −8 down

z-score, inactive:
COc1ccc([Si](C)(C)[C@H]2[C@H](CC(=O)N3CCC[C@H]3CO)O[C@@]3(C(=O)N(Cc4cccc(N5C(=O)COc6ccccc65)c4)c4ccccc43)[C@@H]2C)cc1 -0.827
CC(=O)OC[C@H]1O[C@H](C#CCCCc2ccccc2)C=C[C@@H]1OC(C)=O -0.967
CC(C)[C@H](NC(=O)OC(C)(C)C)[C@@H](O)CC(=O)OC(C)(C)C 0.596
COCCCNC(=O)[C@]1(CCC(=O)OC(C)(C)C)N=C(c2ccc(OCCCO)cc2)O[C@@H]1c1ccccc1N=[N+]=[N-] 0.719
C[C@@H]1C=CCC(=O)OC[C@H](C)C(=O)N[C@@H](C)C(=O)OC1 -0.113
COC(=O)[C@@]1(Cc2ccc(F)cc2)[C@H]2c3cc(C(=O)N(C)C)n(Cc4ccc(OC)c(OC)c4)c3C[C@H]2CN1C(=O)c1ccccc1 -0.249
CCCCCN1CC=CC23O[C@@H]4C=CCOC(=O)[C@@H]4[C@H]2C(=O)N(CCCCCCO)[C@@H]3C1=O (stereo partly specified) -0.291
COc1ccc(O[C@H]2C=C[C@@H](c3ccccc3)O[C@@H]2COC(=O)CCC(C)=NO[C@H](C)c2cn([C@@H]3COC[C@H]3O)nn2)cc1 -0.56
C#C[C@@H]1Oc2ccccc2S(=O)(=O)N2CCC[C@H]12 -2.55
CC(C)(C)OC(=O)CC[C@]1(C(N)=O)COC(c2ccc(OCCCO)cc2)=N1 0.0262
COc1ccc(O[C@H]2C=C[C@@H](c3ccccc3)O[C@@H]2COC(=O)CCC(C)=NOC[C@@H](C)[C@H](OCc2ccccc2)C(C)C)cc1 -1.18
